# Test results: PubChem BioAssay AID492949 (National Center for Advancing Translational Sciences (NCATS), 2010)
# Records with an inconclusive call do not appear. A call without a number means that no potency is given here. Calls of active or inactive are those of the source. Calls come from the whole dose curve; as a rule, active = well fitted activation curve with a large enough effect; inconclusive = small, poorly fitted or top-dose-only effect; inactive = no such curve, though single readings can be large or run the other way.
# Molecular target: Relaxin receptor 1 (Homo sapiens) (UniProt Q9HBX9)
# Assay: qHTS Assay for Agonists of the Relaxin Receptor RXFP1: THP1 Hit Validation; note: nearly all actives have a fitted effect of over 60% in size
# Conditions: THP1-RXFP1 cells, cAMP TR-FRET, 30 min; series mostly up to 115 µM
# Description: The relaxin hormone is involved in the variety of biological functions in normal tissues and diseases. The role of relaxin is well-established in female reproduction and parturition, mammary gland and endometrial development, maintenance of myometrial quiescence during pregnancy. Relaxin signaling through its G protein-coupled receptor (GPCR) RXFP1 results in ECM remodeling through regulation of collagen deposition, cell invasiveness, proliferation and overall tissue homeostasis. […] Recombinant human relaxin (rhRlx) is currently being tested in clinical trials as a protective agent in congestive heart failure, in treating severe preeclampsia, and as an anti-fibrotic agent in systemic sclerosis.
# Upon relaxin binding RXFP1 activation leads to the activation of adenylate cyclase (AC) via Gs. cAMP will activate PKA, which phosphorylates many signaling proteins. Thus, detection of cAMP increase is an easy and reliable indication of relaxin receptor activation. To screen for agonists of the relaxin receptor, a THP1 cell line stably transfected with RXFP1 was used. RXFP1 activation was assayed by changes in cAMP levels as detected with a time-resolved fluorescence energy transfer (TR-FRET) cAMP detection kit.
# NIH Chemical Genomics Center [NCGC]
# NIH Molecular Libraries Probe Production Centers Network [MLPCN]
# Assay Submitter (PI): Alexander Agoulnik
# NCGC Assay Protocol Summary:
# This is a cell-based assay for cAMP second messenger response to screen for agonists of the RXFP1 receptor. The assay was conducted in the presence of a PDE4 inhibitor (Ro 20174). The cells were lysed and the cAMP levels were measured with a TR-FRET cAMP kit. Presence of cAMP in the cell lysate disrupts binding between the cryptate-labeled anti-cAMP and d2-labeled cAMP pair, leading to a decrease in the TR-FRET signal. Data were normalized to the controls for basal activity (buffer only) and 100% activity (29 nM porcine relaxin). The EC50 values were determined from concentration-response data modeled with the standard Hill equation
# 1536-well assay protocol for the THP1 RXFP1 cAMP assay:
# (1) Add 3 ul THP1 RXFP1 cell culture. 2000 cells/well in DMEM/F12, 10% FBS, 1x Pen/Strep (dispensed offline with MultiDrop Combi).
# (3) Add 23 nl compounds in DMSO solution. Final concentration was 0.5 - 58 uM.
# (4) Incubate 30 min at 37C, 5% CO2.
# (5) Add 1 ul cAMP-d2 in lysis buffer (HTRF cAMP HiRange kit, CisBio).
# (6) Add 1 ul anti-cAMP antibody-cryptate in lysis buffer (HTRF cAMP HiRange kit, CisBio).
# (7) Incubate 30 min at room temperature.
# (6) Detect the assay plate in a ViewLux plate reader (PerkinElmer) with Ex=320 nm, Em1=615 nm and Em2=665 nm.
# Keywords: relaxin, RXFP1, RXFP2, G-protein coupled receptor, cAMP, agonist, high throughput screening, MLSMR, MLSCN, NIH Roadmap, qHTS and NCGC
# Potency is the fitted concentration of half-maximal effect.
# Relaxin receptor 1 (Homo sapiens), sequence (Q9HBX9 whole entry, looked up): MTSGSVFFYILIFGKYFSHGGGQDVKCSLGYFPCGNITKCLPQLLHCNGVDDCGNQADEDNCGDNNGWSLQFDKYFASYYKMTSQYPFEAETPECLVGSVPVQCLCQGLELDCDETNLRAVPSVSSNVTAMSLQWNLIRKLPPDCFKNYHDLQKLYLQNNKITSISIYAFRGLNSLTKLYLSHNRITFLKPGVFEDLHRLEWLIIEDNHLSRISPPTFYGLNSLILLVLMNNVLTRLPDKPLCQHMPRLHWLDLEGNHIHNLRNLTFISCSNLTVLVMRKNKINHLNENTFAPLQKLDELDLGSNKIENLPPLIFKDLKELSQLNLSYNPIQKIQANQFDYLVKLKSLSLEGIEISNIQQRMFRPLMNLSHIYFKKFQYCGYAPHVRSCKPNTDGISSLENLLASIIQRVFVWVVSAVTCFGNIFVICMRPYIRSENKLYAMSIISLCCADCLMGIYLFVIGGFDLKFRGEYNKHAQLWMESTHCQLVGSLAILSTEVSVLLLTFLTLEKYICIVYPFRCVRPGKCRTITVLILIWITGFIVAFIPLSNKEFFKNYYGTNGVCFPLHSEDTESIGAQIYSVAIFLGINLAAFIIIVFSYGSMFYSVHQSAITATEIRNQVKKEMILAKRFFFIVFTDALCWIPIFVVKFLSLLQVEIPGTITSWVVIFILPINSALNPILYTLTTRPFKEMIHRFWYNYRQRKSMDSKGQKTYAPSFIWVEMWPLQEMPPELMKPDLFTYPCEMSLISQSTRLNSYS
row,Compound,Potency
1,O=C(Nc1ccccc1C(=O)NCc1ccco1)c1ccccc1,inactive
2,CN1C(=O)c2ccc(C(=O)Nc3ccc(Br)cn3)cc2C1=O,21.8 µM (active)
3,O=C(Nc1ccccc1C(=O)N1CCN(c2ccccc2)CC1)c1ccco1,inactive
4,O=C(Nc1ccccc1C(=O)NCc1ccccc1)c1ccco1,inactive
5,CCS(=O)(=O)Nc1cccc(-c2ccc3nnc(-c4cccnc4)n3n2)c1,27.5 µM (active)
6,CCC(Sc1ccc2nnc(-c3cccnc3)n2n1)C(=O)OC (stereo not given),19.4 µM (active)
7,COc1ccc(Cl)cc1-c1n[nH]c(=S)o1,6.15 µM (active)
8,COc1ccc(S(=O)(=O)Nc2ccccn2)c(C)c1C,inactive
9,Cc1ccc(-n2nnc3c(=O)n(CC(=O)NCC4CCCO4)cnc32)cc1 (stereo not given),15.5 µM (active)
10,COC(=O)Cn1cnc2c(C#N)c3n(c2c1=O)CCCC3,24.5 µM (active)
11,CCCC(=O)Nc1ncnc2c1ncn2[C@@H]1O[C@@H]2COP(=O)(O)O[C@H]2[C@H]1OC(=O)CCC,1.23 µM (active)
12,O=c1oc2cc(O)c(Cl)cc2c2ccccc12,8.68 µM (active)
13,COc1ccc(CNC(=O)CN2C(=O)NC(C)(c3cccc(Br)c3)C2=O)cc1 (stereo not given),inactive
14,CCN(CC)S(=O)(=O)c1ccc(N2CCOCC2)c(NC(=O)c2cccc(C#N)c2)c1,27.5 µM (active)
15,CN(CC(=O)Nc1ccccc1Cl)C(=O)COC(=O)Cc1c(F)cccc1Cl,inactive
16,CN(C)c1ccc(NC(=O)C2C3C=CC(C3)C2C(=O)O)cc1 (stereo not given),inactive
17,Cc1ccc2cc(CN(C(=O)c3cccs3)c3ccccc3)c(=O)[nH]c2c1,inactive
18,Cc1cccc(NC(=O)c2ccccc2NC(=O)C2CCCCC2)c1C,inactive
19,O=C(Nc1ccccc1C(=O)NCCc1ccccc1)c1ccco1,inactive
20,CC(C)c1ccccc1NC(=O)c1ccccc1NC(=O)C1CCCCC1,inactive

row,Compound,Potency
1,CCOC(=O)CNC(=O)CSc1nc2c(C)cccc2cc1CC,19.4 µM (active)
2,O=C(COc1ncnc2scc(-c3ccccc3)c12)NCCN1C(=O)CSC1=O,19.4 µM (active)
3,C=CCOc1c(Cl)cc(CNc2ccc(N(C)C)cc2)cc1OC,inactive
4,Cn1c(=O)c(C(=O)COc2ccc(C#N)cc2)c(N)n(Cc2ccccc2)c1=O,8.7 µM (active)
5,CCN(CC)C(=O)c1cc(Cl)ccc1NC(=O)c1ccco1,inactive
6,Cc1ccccc1NC(=O)CNc1ccccc1C(=O)NCc1ccco1,inactive
7,Cc1cccc(C(=O)Nc2ccccc2C(=O)NCc2ccco2)c1,inactive
8,CC1(C)Cc2nc3sc4c(SCC(=O)NC(c5ccccc5)c5ccccc5)ncnc4c3cc2CO1,3.88 µM (active)
9,CC(C)(C)C(=O)Nc1ccccc1C(=O)NCc1ccco1,inactive
10,CCC(=O)Nc1ccc(NC(=O)CSc2nc3c(c(=O)n(C)c(=O)n3C)n2CC)cc1,43.6 µM (active)
11,CCC(=O)Nc1ccc(-n2nnnc2SCC(=O)NNC(=O)c2ccco2)cc1,inactive
12,CN(Cc1ccccc1)C(=O)c1ccccc1NC(=O)c1ccco1,inactive
13,COc1ccc(CC(=O)N/N=C/c2cccnc2)cc1OC,inactive
14,CC(=O)c1c(C)[nH]c(C(=O)OCc2cc(=O)n3cc(Br)ccc3n2)c1C,8.68 µM (active)
15,c1ccc(-c2nnc(-c3ccccn3)c(-c3ccccn3)n2)nc1,inactive
16,Cn1c(=O)c2sccc2n2c(CCCC(=O)NCc3ccco3)nnc12,34.6 µM (active)
17,S=c1nc[nH]c2c1[nH]c1ccccc12,7.74 µM (active)
18,CC1(C(=O)Nc2nc3ccccc3s2)CC1(Br)Br (stereo not given),inactive
19,CCn1c(=O)c2cc(C(=O)Nc3cccc(C(C)=O)c3)sc2c2ccccc21,inactive
20,COc1ccc(C(C)=O)cc1Cn1cnc2c(cnn2C)c1=O,13.8 µM (active)
